The target in experiment [1] is Protein kinase C gamma type (Homo sapiens) (UniProt P05129). The note with it: at 1 µM.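 Also: each value is an averaged percent inhibition of the enzyme.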
Experiment [2] concerns the target T1, Protein kinase C iota type (Homo sapiens) (UniProt P41743).
T1 sequence (whole entry): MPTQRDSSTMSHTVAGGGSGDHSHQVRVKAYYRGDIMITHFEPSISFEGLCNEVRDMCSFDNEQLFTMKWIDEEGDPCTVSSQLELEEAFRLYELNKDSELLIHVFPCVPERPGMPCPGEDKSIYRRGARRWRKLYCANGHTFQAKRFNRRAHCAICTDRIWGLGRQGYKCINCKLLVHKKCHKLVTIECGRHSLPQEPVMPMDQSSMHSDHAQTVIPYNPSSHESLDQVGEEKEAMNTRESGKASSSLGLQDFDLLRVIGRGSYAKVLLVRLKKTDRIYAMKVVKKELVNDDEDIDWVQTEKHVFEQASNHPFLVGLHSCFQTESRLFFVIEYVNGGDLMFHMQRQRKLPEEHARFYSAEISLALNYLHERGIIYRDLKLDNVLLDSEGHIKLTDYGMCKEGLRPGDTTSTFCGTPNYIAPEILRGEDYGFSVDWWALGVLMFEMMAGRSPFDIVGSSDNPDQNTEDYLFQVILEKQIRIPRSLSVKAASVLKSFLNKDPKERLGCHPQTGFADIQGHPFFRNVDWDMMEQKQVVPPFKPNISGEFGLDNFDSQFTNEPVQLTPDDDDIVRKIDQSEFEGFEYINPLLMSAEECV
The note with it: at 0.1 µM.

The target of experiment [3] is T1, Protein kinase C iota type (Homo sapiens). As to conditions: at 1 µM.
Experiment [4] addresses Protein kinase C theta type (Homo sapiens) (UniProt Q04759). As to conditions: at 0.1 µM.
Experiment [5] shares this target. As to conditions: at 1 µM.
The target in experiment [6] is Protein kinase C beta type (Homo sapiens) (UniProt P05771). The note with it: at 0.1 µM.
Sequence of Protein kinase C beta type (Homo sapiens) (P05771 2-671 limits assumed): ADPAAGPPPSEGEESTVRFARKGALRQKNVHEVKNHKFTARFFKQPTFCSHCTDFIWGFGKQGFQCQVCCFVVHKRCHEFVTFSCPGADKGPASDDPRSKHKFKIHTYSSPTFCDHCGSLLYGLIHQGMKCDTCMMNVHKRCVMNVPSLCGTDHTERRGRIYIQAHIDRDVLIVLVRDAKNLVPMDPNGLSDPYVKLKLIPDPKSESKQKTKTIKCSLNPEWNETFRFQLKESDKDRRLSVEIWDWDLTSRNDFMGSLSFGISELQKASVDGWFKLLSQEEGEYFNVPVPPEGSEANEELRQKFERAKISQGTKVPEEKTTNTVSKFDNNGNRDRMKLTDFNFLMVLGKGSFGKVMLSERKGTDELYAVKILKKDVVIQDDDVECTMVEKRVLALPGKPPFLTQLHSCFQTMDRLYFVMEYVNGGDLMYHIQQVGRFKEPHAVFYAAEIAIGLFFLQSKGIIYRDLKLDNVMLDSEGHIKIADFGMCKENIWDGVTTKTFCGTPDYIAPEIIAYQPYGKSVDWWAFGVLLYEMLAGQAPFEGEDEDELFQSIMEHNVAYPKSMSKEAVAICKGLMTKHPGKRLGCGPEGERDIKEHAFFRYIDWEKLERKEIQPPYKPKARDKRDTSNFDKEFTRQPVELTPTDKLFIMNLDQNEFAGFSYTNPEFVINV
Experiment [7] has the same target. As to conditions: at 1 µM.
The target of experiment [8] is T2, Serine/threonine-protein kinase D1 (Homo sapiens) (UniProt Q15139).
T2 sequence (whole entry): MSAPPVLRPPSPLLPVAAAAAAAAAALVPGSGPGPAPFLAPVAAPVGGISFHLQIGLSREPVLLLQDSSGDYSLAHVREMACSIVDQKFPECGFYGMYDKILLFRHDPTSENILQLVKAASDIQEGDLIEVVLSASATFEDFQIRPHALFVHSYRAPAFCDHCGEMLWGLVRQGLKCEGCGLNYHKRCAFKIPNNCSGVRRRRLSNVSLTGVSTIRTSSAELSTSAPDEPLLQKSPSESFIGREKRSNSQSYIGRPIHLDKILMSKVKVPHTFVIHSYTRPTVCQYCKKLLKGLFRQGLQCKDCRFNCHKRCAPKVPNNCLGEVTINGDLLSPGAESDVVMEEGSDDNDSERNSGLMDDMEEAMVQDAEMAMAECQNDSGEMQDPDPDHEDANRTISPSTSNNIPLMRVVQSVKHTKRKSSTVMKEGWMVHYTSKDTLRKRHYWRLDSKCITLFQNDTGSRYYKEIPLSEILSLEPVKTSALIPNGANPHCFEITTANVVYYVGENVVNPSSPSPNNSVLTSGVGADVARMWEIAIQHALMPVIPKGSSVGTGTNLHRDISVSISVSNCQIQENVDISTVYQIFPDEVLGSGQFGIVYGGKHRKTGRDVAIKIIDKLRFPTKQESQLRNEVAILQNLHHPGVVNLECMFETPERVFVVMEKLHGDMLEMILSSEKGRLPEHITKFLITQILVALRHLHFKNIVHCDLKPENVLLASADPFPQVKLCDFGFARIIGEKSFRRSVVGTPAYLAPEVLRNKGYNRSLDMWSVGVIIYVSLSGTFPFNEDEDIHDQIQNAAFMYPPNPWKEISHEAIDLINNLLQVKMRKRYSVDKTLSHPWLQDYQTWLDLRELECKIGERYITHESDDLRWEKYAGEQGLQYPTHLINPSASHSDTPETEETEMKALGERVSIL
The note with it: at 0.1 µM.

The target in experiment [9] is T2, Serine/threonine-protein kinase D1 (Homo sapiens). The note with it: at 1 µM.
In experiment [10] the target is T3, Serine/threonine-protein kinase D2 (Homo sapiens) (UniProt Q9BZL6).
T3 sequence (whole entry): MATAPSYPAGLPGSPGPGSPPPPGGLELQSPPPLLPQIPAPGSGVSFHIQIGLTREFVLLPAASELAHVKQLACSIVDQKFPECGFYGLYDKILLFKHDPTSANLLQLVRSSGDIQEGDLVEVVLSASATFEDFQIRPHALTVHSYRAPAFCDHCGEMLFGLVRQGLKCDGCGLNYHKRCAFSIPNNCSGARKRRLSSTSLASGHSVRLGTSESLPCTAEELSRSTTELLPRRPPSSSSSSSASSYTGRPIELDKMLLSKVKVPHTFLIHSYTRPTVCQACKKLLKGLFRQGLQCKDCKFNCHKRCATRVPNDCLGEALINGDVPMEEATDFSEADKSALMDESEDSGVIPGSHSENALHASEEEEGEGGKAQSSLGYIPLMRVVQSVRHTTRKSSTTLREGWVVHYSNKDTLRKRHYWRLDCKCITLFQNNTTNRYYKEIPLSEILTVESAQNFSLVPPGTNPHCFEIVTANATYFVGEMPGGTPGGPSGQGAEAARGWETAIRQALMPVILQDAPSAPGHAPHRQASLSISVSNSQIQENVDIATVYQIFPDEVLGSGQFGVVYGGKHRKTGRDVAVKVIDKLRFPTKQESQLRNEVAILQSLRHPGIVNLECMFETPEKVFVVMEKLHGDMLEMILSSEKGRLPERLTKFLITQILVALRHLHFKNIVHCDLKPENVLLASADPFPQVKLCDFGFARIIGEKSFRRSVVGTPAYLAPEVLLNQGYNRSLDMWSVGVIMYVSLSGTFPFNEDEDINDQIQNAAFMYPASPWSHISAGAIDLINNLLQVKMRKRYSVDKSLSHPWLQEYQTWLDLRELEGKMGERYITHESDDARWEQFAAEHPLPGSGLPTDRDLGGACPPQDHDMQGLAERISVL
The note with it: at 0.1 µM.

For experiment [11], the target named is T3, Serine/threonine-protein kinase D2 (Homo sapiens). As to conditions: at 1 µM.
Experiment [12] addresses T4, Serine/threonine-protein kinase D3 (Homo sapiens) (UniProt O94806).
T4 sequence (whole entry): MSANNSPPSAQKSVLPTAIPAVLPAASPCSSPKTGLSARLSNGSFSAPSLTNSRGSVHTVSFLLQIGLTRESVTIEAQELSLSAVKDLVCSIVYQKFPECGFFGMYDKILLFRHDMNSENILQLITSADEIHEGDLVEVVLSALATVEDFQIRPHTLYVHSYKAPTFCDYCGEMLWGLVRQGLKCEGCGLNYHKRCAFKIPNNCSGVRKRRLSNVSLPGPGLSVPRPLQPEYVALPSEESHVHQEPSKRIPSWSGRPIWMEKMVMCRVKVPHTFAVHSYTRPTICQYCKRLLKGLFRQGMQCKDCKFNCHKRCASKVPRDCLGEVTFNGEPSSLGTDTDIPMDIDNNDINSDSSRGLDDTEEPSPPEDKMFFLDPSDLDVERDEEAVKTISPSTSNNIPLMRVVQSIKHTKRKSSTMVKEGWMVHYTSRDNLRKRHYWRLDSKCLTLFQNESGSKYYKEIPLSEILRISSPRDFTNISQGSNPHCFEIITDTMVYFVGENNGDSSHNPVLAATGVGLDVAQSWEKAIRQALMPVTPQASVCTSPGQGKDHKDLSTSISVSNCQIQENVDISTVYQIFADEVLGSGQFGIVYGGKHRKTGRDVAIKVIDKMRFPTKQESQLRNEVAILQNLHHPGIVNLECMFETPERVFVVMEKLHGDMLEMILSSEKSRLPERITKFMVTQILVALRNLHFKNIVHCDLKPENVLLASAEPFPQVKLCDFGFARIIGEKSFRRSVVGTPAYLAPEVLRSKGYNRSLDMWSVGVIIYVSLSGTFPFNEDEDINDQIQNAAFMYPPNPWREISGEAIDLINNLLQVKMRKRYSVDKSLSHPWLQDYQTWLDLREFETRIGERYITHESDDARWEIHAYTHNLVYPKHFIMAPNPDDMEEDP
The note with it: at 0.1 µM.

The target in experiment [13] is T4, Serine/threonine-protein kinase D3 (Homo sapiens). The note with it: at 1 µM.
Experiment [14] addresses T5, cGMP-dependent protein kinase 1 (Homo sapiens) (UniProt Q13976).
T5 sequence (whole entry): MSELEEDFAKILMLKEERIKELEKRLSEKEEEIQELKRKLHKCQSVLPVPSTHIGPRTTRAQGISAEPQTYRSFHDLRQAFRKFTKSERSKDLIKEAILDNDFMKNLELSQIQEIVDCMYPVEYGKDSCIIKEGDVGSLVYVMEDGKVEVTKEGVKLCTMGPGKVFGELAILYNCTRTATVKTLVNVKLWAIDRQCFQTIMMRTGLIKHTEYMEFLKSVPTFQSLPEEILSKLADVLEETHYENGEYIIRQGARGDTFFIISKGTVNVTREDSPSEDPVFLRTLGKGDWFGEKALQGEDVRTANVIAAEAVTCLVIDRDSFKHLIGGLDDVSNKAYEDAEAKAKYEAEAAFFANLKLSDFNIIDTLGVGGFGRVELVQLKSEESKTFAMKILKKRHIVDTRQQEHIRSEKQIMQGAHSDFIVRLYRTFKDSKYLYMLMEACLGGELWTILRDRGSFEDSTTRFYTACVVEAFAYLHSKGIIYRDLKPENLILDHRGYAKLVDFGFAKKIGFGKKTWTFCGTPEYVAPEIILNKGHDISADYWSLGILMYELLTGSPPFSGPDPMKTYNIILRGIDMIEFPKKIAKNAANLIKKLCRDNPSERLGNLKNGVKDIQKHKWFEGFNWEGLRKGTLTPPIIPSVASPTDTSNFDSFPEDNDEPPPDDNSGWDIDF
The note with it: at 0.1 µM.

Experiment [15] deals with T5, cGMP-dependent protein kinase 1 (Homo sapiens). The note with it: at 1 µM.
Experiment [16] has as its target T6, cGMP-dependent protein kinase 2 (Homo sapiens) (UniProt Q13237).
T6 sequence (whole entry): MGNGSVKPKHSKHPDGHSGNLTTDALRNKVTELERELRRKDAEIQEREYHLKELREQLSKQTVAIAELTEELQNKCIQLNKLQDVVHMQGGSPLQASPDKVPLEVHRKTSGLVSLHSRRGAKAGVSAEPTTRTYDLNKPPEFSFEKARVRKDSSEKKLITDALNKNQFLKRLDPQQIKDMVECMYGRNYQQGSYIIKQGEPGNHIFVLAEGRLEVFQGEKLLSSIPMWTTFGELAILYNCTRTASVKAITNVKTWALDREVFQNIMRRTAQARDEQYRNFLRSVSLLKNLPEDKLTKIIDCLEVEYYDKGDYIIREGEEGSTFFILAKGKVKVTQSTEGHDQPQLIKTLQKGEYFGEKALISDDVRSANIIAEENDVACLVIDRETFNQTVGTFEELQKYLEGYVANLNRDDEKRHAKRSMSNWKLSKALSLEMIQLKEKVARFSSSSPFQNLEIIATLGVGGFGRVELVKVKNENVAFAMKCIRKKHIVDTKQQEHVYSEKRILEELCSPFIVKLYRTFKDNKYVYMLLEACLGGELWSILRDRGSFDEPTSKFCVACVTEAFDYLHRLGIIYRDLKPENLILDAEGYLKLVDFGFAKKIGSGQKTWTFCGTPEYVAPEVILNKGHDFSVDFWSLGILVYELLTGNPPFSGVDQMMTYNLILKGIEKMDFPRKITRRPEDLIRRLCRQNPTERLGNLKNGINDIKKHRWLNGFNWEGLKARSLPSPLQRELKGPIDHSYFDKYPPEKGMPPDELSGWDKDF
The note with it: at 0.1 µM.

The target of experiment [17] is T6, cGMP-dependent protein kinase 2 (Homo sapiens). As to conditions: at 1 µM.
The target of experiment [18] is T7, cAMP-dependent protein kinase catalytic subunit PRKX (Homo sapiens) (UniProt P51817).
T7 sequence (whole entry): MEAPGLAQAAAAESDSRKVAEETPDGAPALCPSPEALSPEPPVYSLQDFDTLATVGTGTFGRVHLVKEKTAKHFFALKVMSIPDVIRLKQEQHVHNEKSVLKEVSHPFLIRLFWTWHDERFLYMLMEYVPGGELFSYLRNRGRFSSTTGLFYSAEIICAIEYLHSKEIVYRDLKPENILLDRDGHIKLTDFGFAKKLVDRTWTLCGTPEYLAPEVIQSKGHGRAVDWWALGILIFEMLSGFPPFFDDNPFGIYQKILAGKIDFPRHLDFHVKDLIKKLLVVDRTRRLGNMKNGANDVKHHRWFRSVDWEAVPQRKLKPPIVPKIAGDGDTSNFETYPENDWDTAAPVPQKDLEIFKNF
The note with it: at 0.1 µM.

The target of experiment [19] is T7, cAMP-dependent protein kinase catalytic subunit PRKX (Homo sapiens). The note with it: at 1 µM.
Experiment [20] concerns the target Rho-associated protein kinase 1 (Homo sapiens) (UniProt Q13464). The note with it: at 0.1 µM.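 Also: values are mean percent inhibition of ROCK1.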

Molecules are shown by their SMILES.

In general, inhibition refers to the relative decrease from the control value, in per cent.

Sequence of Protein kinase C theta type (Homo sapiens) (Q04759 whole entry, looked up): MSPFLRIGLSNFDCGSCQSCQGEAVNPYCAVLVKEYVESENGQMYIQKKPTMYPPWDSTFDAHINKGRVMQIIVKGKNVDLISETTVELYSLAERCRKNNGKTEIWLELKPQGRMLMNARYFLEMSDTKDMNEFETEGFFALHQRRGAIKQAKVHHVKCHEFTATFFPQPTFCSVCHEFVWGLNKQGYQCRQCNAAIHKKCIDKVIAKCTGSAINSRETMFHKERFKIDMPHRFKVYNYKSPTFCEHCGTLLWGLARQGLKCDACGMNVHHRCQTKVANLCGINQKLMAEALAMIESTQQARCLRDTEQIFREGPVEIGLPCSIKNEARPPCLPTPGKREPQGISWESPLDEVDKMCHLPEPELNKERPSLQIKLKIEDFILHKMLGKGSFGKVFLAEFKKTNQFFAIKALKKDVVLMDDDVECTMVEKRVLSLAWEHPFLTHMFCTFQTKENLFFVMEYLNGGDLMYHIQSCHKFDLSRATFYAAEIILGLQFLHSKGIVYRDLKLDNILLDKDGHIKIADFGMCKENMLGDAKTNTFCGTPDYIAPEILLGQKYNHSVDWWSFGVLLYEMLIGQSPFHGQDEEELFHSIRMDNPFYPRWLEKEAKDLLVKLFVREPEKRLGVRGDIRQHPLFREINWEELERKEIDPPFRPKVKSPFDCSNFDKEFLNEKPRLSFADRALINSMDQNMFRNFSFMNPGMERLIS
Sequence of Rho-associated protein kinase 1 (Homo sapiens) (Q13464 2-1354 limits assumed): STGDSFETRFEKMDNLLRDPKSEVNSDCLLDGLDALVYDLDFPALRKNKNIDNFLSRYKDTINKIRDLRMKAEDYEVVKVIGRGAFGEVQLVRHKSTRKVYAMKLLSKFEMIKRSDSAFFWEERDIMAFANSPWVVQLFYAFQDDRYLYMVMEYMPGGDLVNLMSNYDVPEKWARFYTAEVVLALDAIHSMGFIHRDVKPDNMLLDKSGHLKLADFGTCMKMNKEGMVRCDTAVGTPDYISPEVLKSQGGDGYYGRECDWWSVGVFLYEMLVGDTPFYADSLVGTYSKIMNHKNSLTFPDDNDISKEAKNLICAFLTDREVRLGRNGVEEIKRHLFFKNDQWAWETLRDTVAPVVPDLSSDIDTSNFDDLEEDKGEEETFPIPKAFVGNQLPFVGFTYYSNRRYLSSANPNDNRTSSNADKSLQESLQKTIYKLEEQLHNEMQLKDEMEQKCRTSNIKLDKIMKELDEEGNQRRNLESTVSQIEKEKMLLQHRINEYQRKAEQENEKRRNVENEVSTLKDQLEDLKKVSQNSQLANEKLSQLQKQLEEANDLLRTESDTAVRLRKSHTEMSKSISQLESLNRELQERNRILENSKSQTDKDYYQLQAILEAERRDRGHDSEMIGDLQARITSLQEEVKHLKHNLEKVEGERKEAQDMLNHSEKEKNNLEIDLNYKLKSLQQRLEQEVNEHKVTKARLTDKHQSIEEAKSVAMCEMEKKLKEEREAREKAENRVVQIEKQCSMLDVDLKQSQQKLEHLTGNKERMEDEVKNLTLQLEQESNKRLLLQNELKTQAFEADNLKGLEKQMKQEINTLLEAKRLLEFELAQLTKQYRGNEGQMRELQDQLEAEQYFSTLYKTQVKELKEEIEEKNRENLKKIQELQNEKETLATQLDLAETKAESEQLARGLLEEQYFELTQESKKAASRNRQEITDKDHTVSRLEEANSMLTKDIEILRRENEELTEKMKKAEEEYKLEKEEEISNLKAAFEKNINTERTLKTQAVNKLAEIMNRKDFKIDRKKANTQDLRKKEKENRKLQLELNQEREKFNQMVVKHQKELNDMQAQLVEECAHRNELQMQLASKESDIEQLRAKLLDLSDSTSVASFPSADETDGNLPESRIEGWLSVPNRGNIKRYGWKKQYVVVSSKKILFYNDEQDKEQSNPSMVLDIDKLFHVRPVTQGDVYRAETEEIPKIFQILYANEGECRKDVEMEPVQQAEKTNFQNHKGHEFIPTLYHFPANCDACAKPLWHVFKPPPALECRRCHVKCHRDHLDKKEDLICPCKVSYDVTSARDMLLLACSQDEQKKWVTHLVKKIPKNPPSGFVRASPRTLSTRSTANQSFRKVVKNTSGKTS

As to `CCOc1ccc2c(-c3ccnc(Nc4cccc(C(F)(F)F)c4)n3)cnn2n1`, the inhibition turned out to be 2.94% in [1]; 1.45% in experiment [2]; 0.72% in experiment [3]; 0.84% in experiment [4]; 0.7% in experiment [5]; 0.45% in [6]. The inhibition in experiment [7] was found to be 0.29%; in experiment [8] it was 3.34%; in experiment [9], 3.21%; in experiment [10] it was 3.62%; in experiment [11], 1.84%; in [12], 3.02%. Further, the inhibition in experiment [13] was determined as 3.58%; in [14] it was 0.52%; in experiment [15] it was 1.15%; in [16], 0.91%; in experiment [17], 0.29%; in [18], 0.1%. For the same compound, the values for the inhibition in experiment [19] and in [20] were -0.76% and -1.15%, respectively.
In the case of `COc1ccc(-c2cc(-c3c[nH]nc3-c3ccccn3)ccn2)cc1`, the inhibition in experiment [1] stood at 1.71%; in experiment [2], 1.68%; in [3], 0.87%; in [4] it was 2.82%; in experiment [5], 5.05%; in experiment [6] it was 0.62%. The inhibition came to 1.96% in experiment [7]; 8.14% in experiment [8]; 37.8% in experiment [9]; 9.14% in experiment [10]; 44.8% in experiment [11]; 7.96% in [12]. Also, the inhibition in experiment [13] was determined as 27.2%; in experiment [14], 1.9%; in experiment [15] it was 5.45%; in [16] it was 3.27%; in experiment [17] it was 4.61%; in [18], 2.8%. Moreover, the inhibition in experiment [19] was 6.17%; in experiment [20], 1.04%.

The values above are taken from ChEMBL document CHEMBL1961873, “Compounds: GSK PKIS; Assays: Nanosyn kinase panel” (2012).
